Experimental data reported in PubChem BioAssay AID1918990 (ICCB-Longwood Screening Facility, Harvard Medical School, 2023).
About 85 (0.3%) of roughly 29,000 compounds were called active. The sample holds actives, similar compounds and a random draw of the others, so the mix is not that of the screen.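 Rule for the calls: active = replicate mean overnight rise in green fluorescent reporter signal, 3 or more SD over negative controls; inactive = the rest.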 Square brackets hold non-standard residues; d marks the D form. Side chains are listed from the residue outwards. Peptide text beside a SMILES is read from it. * marks the point of attachment. X1 = CCC(C)C(N)C1=NC(C(=O)*)CS1; Orn = NCCC[CH](N)C(=O)O

Assay: fixK promoter GFP reporter activation – B. multivorans, primary screen (AID 1918990)
Settings: 18 h, hits give high values

z-score, inactive:
Cc1nc2c(-c3ccccc3)c(C)nn2c(C)c1CCC(=O)NCCc1ccccc1 -0.95
CCN1CCc2nc3sc(C(=O)Nc4ccccc4OC(F)(F)F)c(N)c3cc2C1 -0.04
O=C1N(Cc2ccccc2)c2ccc(Cl)cc2C1(O)c1c[nH]c2ccccc12 (stereo not drawn) -2.44
Cc1cc(C(=O)NCCCc2nnc3ccccn23)nc(C)n1 -0.17
O=C(CCc1cccc(Cl)c1)NC1COCC1Cc1ccncc1 (stereo not drawn) -0.84
CCC(C)C(N)C1=NC(C(=O)NC(CC(C)C)C(=O)NC(CCC(=O)O)C(=O)NC(C(=O)NCCCCC2NC(=O)C(CC(N)=O)NC(=O)C(CC(=O)O)NC(=O)C(Cc3cnc[nH]3)NC(=O)C(Cc3ccccc3)NC(=O)C(C(C)CC)NC(=O)C(CCCN)NC2=O)C(C)CC)CS1 (stereo not drawn) (cyclo(DNK([Ile-Glu-Leu-X1])[Orn]IFH); configuration not given here) -0.77
CC(C)Sc1nnc(NC(=O)c2ccccc2-n2cnnc2)s1 -0.42
COc1ccc(-c2noc(CSc3nc(C)cc(=O)[nH]3)n2)cc1OC -1.97
Cc1ccc(OCC(=O)NC(c2ccc3c(c2)CCO3)C2CC(O)C2)cc1 (stereo not drawn) 0.72
Cc1nc(C2CCN(S(=O)(=O)CCC3CCS(=O)(=O)C3)CC2)no1 (stereo not drawn) 0.66
CCNC(=O)Cn1nc(C)n2c(cc3c(OC)cccc32)c1=O -1.37
CS(=O)(=O)N1CCCn2nc(CNC(=O)CC3CCCC3)cc2C1 -0.69
O=C(NC1CCCCC1)c1ccc2c(c1)N(Cc1ccc(Cl)cc1)C(=O)c1ccccc1S2=O (stereo not drawn) 0.06
COc1ccccc1CNC(=O)CCCn1c(=O)c2ccccc2n(CC(=O)Nc2ccc(C)cc2Cl)c1=O -1.06
COc1cc(C2c3c(oc4ccccc4c3=O)C(=O)N2c2nc(C)c(C)s2)ccc1O (stereo not drawn) -1
COc1ccccc1C1C(C(=O)N2CCCCC2)=C(C)Nc2nc3ccccc3n21 (stereo not drawn) -0.33
CC1CCC2(CC1)N=C(c1ccccc1)C(=O)N2CC(=O)Nc1ccc(F)c(Cl)c1 (stereo not drawn) -1.75
COCCN(CC=Cc1ccccc1)Cc1ccc2nonc2c1 0.18
CCn1c(=O)c(=O)n(CC)c2cc(N3CCCCC3)c(NC(=O)c3cccc(F)c3)cc21 0.36
Cc1ccc2nc(-c3ccc(O)cc3)c(Nc3ccc4c(c3)OCO4)n2c1 0.53
CN(Cc1ccccc1)C(=O)c1cc2c(=O)n(C)c3ccccc3c2s1 0.14
COc1ccc(C2=NC3(CCCCC3)N(CC(=O)Nc3ccc(C(C)C)cc3)C2=O)cc1 -0.47
CCOc1ccc(S(=O)(=O)N(CC(=O)NCCSCc2ccc(C)cc2)c2ccccc2)cc1 -1.04
CCOc1ccc(NC(=O)c2cnn(-c3ccccc3)c2-n2cccc2)cc1 0.15
COc1cc(Br)cc2cc(S(=O)(=O)c3ccccc3)c(=O)oc12 -0.19
CC(=O)c1ccc(N2CCN(c3nc4c(S(=O)(=O)c5ccccc5)nnn4c4ccc(Cl)cc34)CC2)cc1 0.23
Cc1ccc(NC(=O)C(Cc2ccccc2)NS(=O)(=O)c2ccc3c(c2)oc(=O)n3C)cc1C (stereo not drawn) 0.54
CN(CC(=O)Nc1cccc(C(F)(F)F)c1)S(=O)(=O)c1cccs1 -1.64
CN(C)C1CN(Cc2cnc(-c3ccc(Cl)cc3)nc2)CC1O (stereo not drawn) -0.39
COc1ccc(CNc2nc(-c3ccccc3)nn2C(=O)c2ccccc2OC)cc1 0.5
O=C1CCC2(CCCN(C(=O)c3n[nH]c4c3CCCC4)C2)CN1CC1CC1 (stereo not drawn) -0.52
Cc1ccc(S(=O)(=O)N2CCCC(C(=O)CCc3ccccc3)C2)s1 (stereo not drawn) -1.15
CCOc1ccc2nc(N3CCC(C(=O)Nc4cc(C)ccc4C)CC3)sc2c1 -0.96
CC(Cn1cccn1)NC1CCN(C(=O)c2cccnc2)CC1 (stereo not drawn) -2
Cc1ccc(C(=O)NCCc2nc(N)cc(=O)[nH]2)n1C(F)F -0.52
COc1ccccc1-c1cc(C(F)(F)F)nc(S(=O)(=O)CCCC(=O)Nc2ccc(F)cc2F)n1 -0.87
COc1cc(OC)c(N(C)C(=O)c2cc3c(=O)oc4ccccc4c3s2)cc1Cl -1.12
COc1ccc(NC(=O)CCN2CCN(CCO)CC2)cc1 -3.11
O=C(NC1CCCC1Cc1ccc(F)cc1)c1cccc(=O)[nH]1 (stereo not drawn) 0.15
COC(=O)c1ccc(C2C(C(=O)Nc3ccccc3)=C(C)Nc3nc4ccccc4n32)cc1 (stereo not drawn) -1.77
CN(CCNC(=O)CN1CCCC(c2ccccc2)C1)S(C)(=O)=O (stereo not drawn) 0.17
CCCC(=O)Nc1cc2nn(-c3ccccc3)nc2cc1C -0.72
COc1ccc(OCCCn2c(C3CC(=O)N(c4ccc(F)cc4)C3)nc3ccccc32)cc1 (stereo not drawn) 0.64
Cc1c[nH]c(CNC(=O)COCc2nc3ccc(F)cc3[nH]2)c(C)c1=O -1.57
Cc1ccc(Cl)cc1NC(=O)CCS(=O)(=O)c1ccc(Br)s1 -1.34
Cc1c(CNC(C)c2ccccc2)c(C(=O)O)c(C)n1Cc1c(F)cccc1Cl (stereo not drawn) -2.09
COc1ccc(CNC(=O)c2cc3c(s2)-c2ccccc2OC3)cc1 0.73
Cc1ccc(-c2nc3cccc(C)n3c2Nc2ccc3c(c2)OCCO3)cc1 0.46
O=C(c1n[nH]c2ccccc12)N1CCc2nc(-c3cccc(F)c3)[nH]c2C1 -1.33
CCC(=O)N1CCc2cc(Br)cc(S(=O)(=O)CCC(=O)NCc3ccccc3OC)c21 -0.86
Cc1cccc(NC(=O)C2CCCN2S(=O)(=O)c2cccc3nsnc23)c1C (stereo not drawn) 0.05
CC(C)Cn1c(=O)c2ccccc2n2c(CCC(=O)N3CCN(c4cccc(Cl)c4)CC3)nnc12 -1.08
COCCCNC(=O)c1c(NC(=O)c2cc(=O)c3cc(C)c(C)cc3o2)sc2c1CCCC2 -0.42
